Here are results for 48 compounds from PubChem BioAssay AID686971 (National Center for Advancing Translational Sciences (NCATS), 2013).

Structures are written as SMILES. Screen size: about 360,000 compounds; about 7,500 (2.1%) were called active. Inconclusive results (about 8%) are left out. Many of the other results were omitted from the sample, so actives are more common in it than they were. A number with no mark means an inactive call. The call rests on the fitted dose curve; in most records, active means well fitted cell-killing curve with a large enough effect; inconclusive means small, poorly fitted or top-dose-only effect, or effect the other way, or another doubt; inactive means no such curve, though single readings can be large or run the other way.
Potency means the concentration at half of the fitted maximal effect.

The assay is described as follows: qHTS for induction of synthetic lethality in tumor cells producing 2HG: qHTS for the HT-1080-IDH1KD cell line. To be noted: HT-1080 IDH1 knockdown viability, ATP luminescence, 48 h; series mostly up to 46.1 µM; activity, negative = toxicity: at the top concentration. An excerpt: Unbiased genomic sequencing for 22 glioma genomes found recurrent mutation of IDH1 on chromosome 2q33, a gene encoding the cytosolic isoform of IIDH1 associated with the tri-carboxylic acid cycle (TCA) that catalyzes the oxidative decarboxylation of isocitrate, yielding alpha-ketoglutarate and CO2 via NADP+ to NADPH conversion. Subsequent studies confirmed the recurrent IDH mutations in up to 70% of secondary gliomas and in 10% of AML cases. In addition, the somatic mutation of cancer-associated IDH1 is a point mutation resulting in various amino-acid substituents at Arginine132 (IDH1 R132), a key residue found in the enzyme's active site that when mutated, results in the loss-of-function in metabolizing isocitrate but confers a gain-of-function to produce the oncometabolite 2-hydroxyglutarate (2HG). This in effect defines IDH1 as an oncogene and provides an extraordinary opportunity to discover chemical probes against mutant IDH1 that may translate into much needed new therapies for glioma and AML patients.
This assay aims to perform a synthetic-lethal screen for chemical probes specific for 2HG-producing tumor cells using matched paired cell lines (1) HT-1080-NT fibrosarcoma cell line that overproduces 2HG and (2) HT-1080-IDH1KD cell line which has IDH1 expression knocked-down. Desirable compounds are toxic to the NT fibrosarcoma cell line but not to the IDH1KD cell line. The data in this AID corresponds to the results of the qHTS against the HT-1080 IDH1KD cell line.
[1] Dang L, Jin S, Su SM. IDH mutations in glioma and acute myeloid leukemia. Trends of Mol Med. 2010; 16(9): 387-97.
[2] Dang L et al. Cancer-associated IDH1 mutations produce 2-hydroxyglutarate. Nature. 2010; 465(7300):966.
Molecular Libraries Probe Production Centers Network [MLPCN]
NIH Chemical Genomics Center [NCGC]
Assay Submitter (PI): Lenny Dang Ph.D., Agios Pharmaceuticals
Suspensions of trypsinized HT-1080-IDH1KD cells were dispensed into white, tissue culture-treated, solid 1536-well plates at 5uL/well (750 cells/well final concentration) in RPMI medium supplemented with 5% FBS. Plates were incubated at 37 degrees C for 2 hours, after which 23 nL of compounds or DMSO were delivered to each well using a pin tool. Plates were then incubated at 37 degrees C for an additional 48 hours. CellTiter-Glo viability reagent (Promega) was dispensed into wells (2.5uL/well) and incubated at room temperature for 10 minutes. The plates were measured on a PerkinElmer ViewLux plate reader for luminescent signal (clear filter, 1 sec exp.). DMSO-treated control wells and media-only (no cells) control wells were used to normalize %Activity of identified toxic compounds; DMSO-treated wells corresponded to 0%Activity (100% viability), while media-only controls were used to normalize 100%Activity (0% viability). To minimize variability between cell lines, both HT-1080-NT and HT-1080-IDH1KD lines were dispensed and treated with identical compound series in single batches.
Concentration-response curves were fitted to the signals arising from the resulting luminescence. The concentration-effect curves were then classified based on curve quality (r2), response magnitude and degree of measured activity, and compounds were subsequently categorized based on their curve class.
(In general: qHTS replaces the single test concentration by a dilution series.)
As to `O=C(c1ncn2c1c(=O)[nH]c1ccccc12)N1CCc2ccccc2C1`, the “activity, negative = toxicity” value is 0.374%.

For the compound `Cc1cc(=O)oc2cc(OCC3CC(c4ccccc4Cl)=NO3)ccc12` (stereo not drawn), the Potency was 0.447 µM (active).

Take `COc1ccccc1NC(=O)C1=C(C)Nc2nc3ccccc3n2C1c1cccs1` (stereo not drawn): the Potency was 5.17 µM (active).

Regarding `COC(=O)c1ccc2nc(-c3ccc(Cl)cc3)c(Cc3cccc(F)c3)n2c1`, the “activity, negative = toxicity” value was 9.38%.

As for `O=C(OCc1ccccc1)N1CCC2CC1c1ccc(-c3ccc4c(c3)OCO4)cc12` (stereo not drawn), the “activity, negative = toxicity” value was 3.84%.

`CCOC(=O)C1=CC[C@@H](c2ccccc2)N(S(=O)(=O)c2ccc(C)cc2)[C@H]1c1ccc(CC)cc1`: the “activity, negative = toxicity” value is -7.6%.

Take `COc1cc2ccc(C(C)=O)c(O)c2cc1OC`: the “activity, negative = toxicity” value was 0.357%.

On to `O=C(NCc1cccc(C(F)(F)F)c1)c1ccc2sc(COCCO)nc2c1`, for which the “activity, negative = toxicity” value is -7.31%.

On to `Cc1ccccc1OCC(=O)Nc1ccc(N2CCN(C(=O)C(C)C)CC2)c(Cl)c1`, for which the Potency was 13 µM (active).

As for `COC(=O)c1ccc2nc(-c3cccc(Br)c3)c(Cc3ccc(OC)cc3C)n2c1`, the “activity, negative = toxicity” value is -8.37%.

As to `O=C(C[C@H]1C[C@H]2c3cc(NS(=O)(=O)c4ccc(F)cc4)ccc3O[C@H]2[C@H](CO)O1)NCc1cc(F)ccc1F`, the “activity, negative = toxicity” value was 1.04%.

On to `O=C(Nc1ccc(O)cc1)c1ccc(NC(=O)c2ccco2)cc1`, for which the Potency was 13 µM (active).

For `Clc1ccc(CN2CCN(/N=C/c3cccnc3)CC2)cc1`, the “activity, negative = toxicity” value was 3.89%.

Turning to `O=C(Cc1c(O)c2ccccc2[nH]c1=O)NCc1ccccc1`, the “activity, negative = toxicity” value is 1.12%.

As to `COc1ccc(-c2cc(C(=O)N/N=C/c3cccnc3)c3ccccc3n2)c(OC)c1`, the “activity, negative = toxicity” value is -17.1%.

Turning to `Cc1ccc(NC(=O)[C@H](Cc2ccccc2)NC(=O)CC[C@H]2O[C@@H](n3ccc(=O)[nH]c3=O)[C@H](O)[C@@H]2O)cc1C`, the “activity, negative = toxicity” value was 7.02%.

For the compound `O=C(NCc1ccccc1)C(c1ccc(F)cc1)N1CCN(C(=O)C2CCCO2)CC1` (stereo not drawn), the “activity, negative = toxicity” value was 21.4%.

Consider `CC1(C)NC(=O)N(CC(=O)Nc2ccc(-c3ccccc3)cc2)C1=O`, for which the “activity, negative = toxicity” value is 3.48%.

In the case of `CCCCCCN1C[C@H](O)[C@@H](n2cc(C3CC3)nn2)C[C@@H]1c1ccc(Cl)cc1`, the “activity, negative = toxicity” value was 6.32%.

`O=C(O)C1CCCN1c1nc(Cl)ccc1[N+](=O)[O-]` (stereo not drawn): the “activity, negative = toxicity” value was -0.181%.

In the case of `c1coc(CNc2ncnc3ccccc23)c1`, the Potency was 20.6 µM (active).

With `COc1ccccc1N1CCN(C(=O)c2c(-c3c(Cl)cccc3Cl)noc2C)CC1`, the “activity, negative = toxicity” value was -2.34%.

With `CCOc1cc(-c2cc(-c3ccc(NC(C)=O)cc3)nc(N)c2C#N)ccc1O`, the “activity, negative = toxicity” value was -15.5%.

As for `COc1cc2ccccc2cc1C(=O)N1CCOCC1`, the “activity, negative = toxicity” value is 2.75%.

As to `O=C(NCCC1=CCCCC1)C1CCN(Cc2cnn(-c3ccccc3)c2-n2cccc2)CC1`, the Potency is 25.9 µM (active).

`COc1ccc(CN2C(=O)C(CC(=O)NC3CCCCC3)CC(C(=O)N3CCOCC3)=C2C)cc1` (stereo not drawn): the “activity, negative = toxicity” value is -3.06%.

For `CC1=C(C(=O)Nc2cccc(C(=O)NCC(C)c3ccccc3)c2)SCCO1` (stereo not drawn), the “activity, negative = toxicity” value was -0.161%.

Regarding `CCOC(=O)C1=C(C)Nc2nc3ccccc3n2C1c1cccs1` (stereo not drawn), the “activity, negative = toxicity” value was -13%.

As for `Cc1ccc(S(=O)(=O)N(Cc2cccc([N+](=O)[O-])c2)C(=O)N2CCN(C)CC2)cc1`, the “activity, negative = toxicity” value was -11.9%.

Regarding `CSc1ncnc2c1ncn2CCCNCc1ccco1`, the “activity, negative = toxicity” value was 9.18%.

On to `COCCCN1C(=O)C(CC(=O)NCc2cccs2)CC(C(=O)N2CCOCC2)=C1C` (stereo not drawn), for which the “activity, negative = toxicity” value is 1.42%.

Take `Brc1ccc(-c2noc(-c3ccccc3)n2)o1`: the “activity, negative = toxicity” value is -0.934%.

For the compound `CC(C)NC(=O)C1(C)CCCCCN1C(=O)c1ccc(-c2ccccc2)cc1` (stereo not drawn), the “activity, negative = toxicity” value is 11.9%.

As for `Cc1ccc(NNC(=O)c2cccs2)cc1Cl`, the Potency is 5.8 µM (active).

Consider `COc1ccc(-c2c(C#N)cnc(C)c2C)c(O)c1OC`, for which the “activity, negative = toxicity” value is 4.41%.

Consider `CCC(C)CN1C(=O)CSCC1(C)C(=O)NCc1ccccc1` (stereo not drawn), for which the “activity, negative = toxicity” value was 24.8%.

On to `CCc1nc2ccc(C(=O)N3CCC(O)(Cc4ccccc4)CC3)cn2c1N(C)C(=O)Cc1ccccc1`, for which the “activity, negative = toxicity” value was 18.8%.

Take `CC(=NNC(N)=O)C1CC2CCC1CC2` (stereo not drawn): the “activity, negative = toxicity” value was 1.1%.

Regarding `COc1ccc(C(=O)N2CCCCC2c2cc(C(=O)Nc3ccccc3)no2)cc1` (stereo not drawn), the “activity, negative = toxicity” value was 0%.

Turning to `C[C@H]1CN([C@@H](C)CO)C(=O)CCCn2cc(nn2)CO[C@@H]1CN(C)C(=O)Nc1ccccc1`, the “activity, negative = toxicity” value was 1%.

Take `CN(C)C(CNC(=O)c1cc2ccccc2o1)c1ccccc1` (stereo not drawn): the “activity, negative = toxicity” value is 3.28%.

On to `COc1cc(C#Cc2ccc3cc(CCCO)oc(=O)c3c2)cc(OC)c1`, for which the Potency is 2.06 µM (active).

Regarding `CCCCNC(=O)C[C@@H]1C[C@@]2(C(=O)OCC)CCC=C2N(Cc2cccc3ccccc23)C1=O`, the “activity, negative = toxicity” value was -12.6%.

As to `CC1CN(C(=O)CCC(=O)NC2CCN(Cc3ccccc3)CC2)c2ccccc2O1` (stereo not drawn), the “activity, negative = toxicity” value was -0.348%.

Regarding `CCC(C(=O)OCC(=O)Nc1ccc(C(=O)Nc2ccc(OC)cc2)cc1)c1ccccc1` (stereo not drawn), the Potency was 25.9 µM (active).

In the case of `Nc1ncnc2c1ncn2[C@@H]1O[C@H](C(=O)N2CCCN(Cc3ccccc3F)CC2)[C@@H](O)[C@H]1O`, the “activity, negative = toxicity” value is 12.2%.

As for `CCc1cc(C(=O)N(CC)CC(=O)Nc2c(F)cccc2F)sc1C`, the “activity, negative = toxicity” value is 1.16%.

On to `CCCc1cc(=O)[nH]c(SCC(=O)OCc2ccccc2)n1`, for which the “activity, negative = toxicity” value is 0.689%.
